# Reference: PubChem BioAssay
# Records with an inconclusive call do not appear. The list shows a part of the results. The source made the active and inactive calls.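 How the source made its calls, unless noted: active means inhibition above 50%; inactive means the rest.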
# Key:
# [1] = disruption of biotin probe capture by avidin, counter-screen for RGS protein interaction modulators, biochemical, flow cytometry, bead-based (AID 1783); details: streptavidin beads, fluorescein-biotin binding; at 10 µM, stronger effect = higher value;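 further: median green fluorescence of gated singlet beads compared with DMSO control wells; 0% = DMSO wells and 100% = complete loss of bead fluorescence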
# [2] = target: Guanine nucleotide-binding protein G(o) subunit alpha (Homo sapiens) (UniProt P09471); assay: RGS8-Galphao binding modulators, confirmation, biochemical, multiplexed bead flow cytometry, single concentration (AID 1836; in the data active means binding response below about 72% or above about 130%; inactive means in between;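 further: Galphao activated as GDP AlF4 complex before binding bead RGS8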); details: bead-based flow cytometry RGS8-Galphao binding, fluorescence; at 10 µM; actives lie on both sides
# Chain of Guanine nucleotide-binding protein G(o) subunit alpha (Homo sapiens) (P09471 whole entry, looked up): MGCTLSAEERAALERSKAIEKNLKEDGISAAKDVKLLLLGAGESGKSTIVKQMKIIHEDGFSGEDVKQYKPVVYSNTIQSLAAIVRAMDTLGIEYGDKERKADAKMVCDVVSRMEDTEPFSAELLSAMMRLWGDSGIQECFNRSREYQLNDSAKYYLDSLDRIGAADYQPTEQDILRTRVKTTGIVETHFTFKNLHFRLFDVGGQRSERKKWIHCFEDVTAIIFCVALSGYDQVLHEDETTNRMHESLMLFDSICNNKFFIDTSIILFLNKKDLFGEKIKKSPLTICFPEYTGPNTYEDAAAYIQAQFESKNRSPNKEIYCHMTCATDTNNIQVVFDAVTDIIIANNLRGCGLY
# [3] = target: Guanine nucleotide-binding protein G(o) subunit alpha (Homo sapiens) (UniProt P09471); assay: RGS7-Galphao binding modulators, confirmation, biochemical, multiplexed bead flow cytometry, single concentration (AID 1837; in the data active means response below about 75% or above about 130%; inactive means in between;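 further: fluorescent Galphao activated with GDP and aluminum fluoride binding bead-coupled RGS7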); details: bead-based flow cytometry RGS7-Galphao binding; at 10 µM; actives lie on both sides
# [4] = target: Regulator of G-protein signaling 16 (Homo sapiens) + Guanine nucleotide-binding protein G(o) subunit alpha (Homo sapiens) (UniProt O15492+P09471); assay: modulators of RGS16-Galphao protein binding, confirmation, biochemical, single concentration, multiplexed bead flow cytometry (AID 1838; in the data active means response below about 74% or above about 130%; inactive means in between;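 further: Galphao activated as the GDP aluminium fluoride complex binding bead-coupled RGS16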); details: bead-based flow cytometry, at 10 µM, actives lie on both sides
# Chain of Regulator of G-protein signaling 16 (Homo sapiens) + Guanine nucleotide-binding protein G(o) subunit alpha (Homo sapiens) (O15492 whole entry, looked up): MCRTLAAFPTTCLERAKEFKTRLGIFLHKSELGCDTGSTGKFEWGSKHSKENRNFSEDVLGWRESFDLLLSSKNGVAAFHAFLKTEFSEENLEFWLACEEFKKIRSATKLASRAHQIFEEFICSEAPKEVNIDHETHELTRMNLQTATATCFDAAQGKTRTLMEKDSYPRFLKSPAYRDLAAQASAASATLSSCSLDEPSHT
# Chain of Regulator of G-protein signaling 16 (Homo sapiens) + Guanine nucleotide-binding protein G(o) subunit alpha (Homo sapiens) (P09471 whole entry, looked up): as the sequence (P09471 whole entry, looked up) above
# [5] = target: Guanine nucleotide-binding protein G(o) subunit alpha (Homo sapiens) (UniProt P09471); assay: modulators of RGS4-Galphao protein binding, confirmation, biochemical, single concentration, multiplexed bead flow cytometry (AID 1840; in the data active means binding response below about 74% or above about 130%; inactive means in between); details: at 10 µM, actives lie on both sides
# [6] = target: Guanine nucleotide-binding protein G(o) subunit alpha (Homo sapiens) + Regulator of G-protein signaling 19 (Homo sapiens) (UniProt P09471+P49795); assay: regulators of RGS19-Galphao binding, confirmation, biochemical, single point, multiplexed bead flow cytometry (AID 1841; in the data active means response below about 50% or above about 160%; inactive means in between;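 further: 100% = no compound control and 0% = blank background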); details: bead-based flow cytometry RGS19-Galphao binding; at 10 µM; actives lie on both sides
# Chain of Guanine nucleotide-binding protein G(o) subunit alpha (Homo sapiens) + Regulator of G-protein signaling 19 (Homo sapiens) (P09471 whole entry, looked up): as above
# Chain of Guanine nucleotide-binding protein G(o) subunit alpha (Homo sapiens) + Regulator of G-protein signaling 19 (Homo sapiens) (P49795 whole entry, looked up): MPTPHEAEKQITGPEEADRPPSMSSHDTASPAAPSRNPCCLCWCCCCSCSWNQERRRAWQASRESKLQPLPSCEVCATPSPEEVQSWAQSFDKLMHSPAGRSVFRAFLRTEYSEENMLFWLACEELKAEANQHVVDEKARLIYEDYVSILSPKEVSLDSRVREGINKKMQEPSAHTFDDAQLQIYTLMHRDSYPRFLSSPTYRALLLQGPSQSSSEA
# [7] = yeast TOR pathway RPL19A-GFP modulators, primary screen, cell-based, S. cerevisiae, multiplex flow cytometry (AID 1862; in the data active means percent of DMSO control GFP below about 86%;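 further: lower values mimic rapamycin by blocking the RPL19A rise seen in DMSO cells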); details: S. cerevisiae RPL19A-GFP strain, flow cytometry fluorescence, 3 h; at 10 µM; stronger effect = lower value
# [8] = modulators of MEP2-GFP levels in yeast, primary screen, S. cerevisiae, multiplex flow cytometry (AID 1867;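 active means GFP response, as percent of the DMSO control, above the screen-wide mean plus 3 SD, about 139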;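 further: median GFP channel fluorescence of barcode-gated MEP2-GFP cells measured by flow cytometry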); details: S. cerevisiae MEP2-GFP strain, 3 h, at 10 µM, stronger effect = higher value, 100% means same as DMSO wells
# [9] = modulators of CIT2-GFP expression in yeast, primary screen, S. cerevisiae, GFP fusion, multiplex flow cytometry (AID 1870;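 active means percent response above a set limit, the screen-wide mean plus 3 SD, cut at about 130% in these data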;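 further: barcoded CIT2-GFP strain pooled with four other GFP strains with rapamycin as positive control; median GFP fluorescence per well over plate mean of DMSO wells so 100% = DMSO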); details: 3 h, at 10 µM, stronger effect = higher value
# [10] = modulators of LAP4-GFP expression in yeast, primary screen, S. cerevisiae, multiplex flow cytometry (AID 1873;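 active means GFP signal, as percent of the solvent control, above the screen mean plus 3 SD, about 149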); details: 3 h, at 10 µM, stronger effect = higher value
# [11] = modulators of AGP1-GFP expression in yeast TOR pathway, primary screen, cell-based, multiplex flow cytometry, S. cerevisiae (AID 1887;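 active means GFP signal above the screen-wide mean plus 3 SD, that is over about 124.5% of the solvent control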;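 further: AGP1-GFP fusion strain of S. cerevisiae within a five-strain barcoded multiplex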); details: 3 h, at 10 µM, stronger effect = higher value
# [12] = RPL19A-GFP modulators, yeast TOR pathway, confirmation, cell-based, S. cerevisiae, flow cytometry, cherry picks, mother/daughter gates (AID 2270;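 active means GFP response below 50% of the DMSO control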); details: S. cerevisiae RPL19A-GFP strain, 3 h, at 10 µM, stronger effect = lower value, 100 = same GFP as DMSO wells
# [13] = LAP4-GFP expression modulators in yeast, confirmation, cell-based, cherry picks, flow cytometry, mother/daughter gates (AID 2271;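 active means GFP response above 150% of the DMSO control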;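 further: ratio of sample to DMSO plate mean so 100% equals DMSO level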); details: S. cerevisiae LAP4-GFP strain, 3 h, at 10 µM, stronger effect = higher value, 100 means same as DMSO control
# [14] = modulators of MEP2-GFP levels in yeast, confirmation, S. cerevisiae, flow cytometry GFP, cherry picks (AID 2272;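 active means GFP response above 150% of the DMSO control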;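 further: ratio of well signal to plate DMSO mean so 100% equals DMSO level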); details: S. cerevisiae MEP2-GFP strain, 3 h, at 10 µM, stronger effect = higher value
# [15] = modulators of CIT2-GFP expression in yeast, confirmation, S. cerevisiae, GFP fusion, cherry picks, mother/daughter gates (AID 2274;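 active means GFP response above 150% of the DMSO level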); details: S. cerevisiae CIT2-GFP strain, flow cytometry, 3 h, at 10 µM, stronger effect = higher value
# [16] = inhibitors of CD8+ T cell-vesicle binding, pilot screen, LFA-1/ICAM-1 modulator project, MLPCN validation set, flow cytometry (AID 2523;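 active means response below a set limit, under 55% cells CD8-positive and vesicle-bound, and CD8 cells' 90th-percentile brightness under 279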;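 on vesicle binding response: mean PE anti-B7-1 fluorescence of CD8+ cells relative to row control; 100% = QL9-loaded vesicles with DMSO vehicle in the same plate row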); details: 2C mouse CD8+ T cells, at 7 µM, stronger effect = lower value; double positive events: measured here: CD8+/vesicle+ event percentage
# [17] = target: Regulator of G-protein signaling 16 (Homo sapiens) (UniProt O15492); assay: modulators of RGS–Galpha-o binding, primary screen, biochemical, multiplexed beads, flow cytometry, RGS4/7/8/16/19 (AID 1504); details: multiplexed bead flow cytometry, measured here: RGS16 interaction, at 10 µM;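 further: fluorescently labeled Galpha-o bound to GDP with aluminium fluoride binding biotinylated RGS beads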
# [18] = target: Regulator of G-protein signaling 19 (Homo sapiens) (UniProt P49795); assay: as above; details: multiplexed bead flow cytometry, measured here: RGS19 interaction, at 10 µM
# [19] = target: Regulator of G-protein signaling 7 (Homo sapiens) (UniProt P49802); assay: as above; details: multiplexed bead flow cytometry, measured here: RGS7 interaction, at 10 µM
# [20] = target: Regulator of G-protein signaling 8 (Homo sapiens) (UniProt P57771); assay: as above; details: multiplexed bead flow cytometry, measured here: RGS8 interaction, at 10 µM
# [21] = measured here: daughter cell gate
# [22] = measured here: mother cell gate
# [23] = measured here: daughter cell gate response
# [24] = measured here: mother cell gate response
structure (smiles),measurement,setting,value
Cc1c(Br)cc(C(=O)N2CCCCCC2)c(C)c1C,inhibition,[1],-0.3% (inactive)
same,binding response (% of control),[2],102% (inactive)
same,response (percent of control binding),[3],102% (inactive)
same,response (% of control binding),[4],102% (inactive)
same,binding response (% of control),[5],102% (inactive)
same,response (percent of control binding),[6],104% (inactive)
CC(=O)[C@@]1(O)CC[C@H]2[C@@H]3C[C@H](C)C4=CC(=O)CC[C@]4(C)[C@H]3CC[C@@]21C,percent of DMSO control GFP,[7],90.2% (inactive)
same,GFP response vs DMSO,[8],114% (inactive)
same,percent response of DMSO control,[9],96.6% (inactive)
same,GFP response vs DMSO,[10],78.1% (inactive)
same,"GFP response, % of DMSO",[11],96.6% (inactive)
same,GFP response vs DMSO,[12],94.8% (inactive)
same,GFP response vs DMSO,[12]; [21],96.1%
same,GFP response vs DMSO,[12]; [22],95.1%
same,GFP response relative to DMSO,[13],94.1% (inactive)
same,GFP response relative to DMSO,[13]; [23],92.8%
same,GFP response relative to DMSO,[13]; [24],92.9%
same,GFP response vs DMSO,[14],92% (inactive)
same,"GFP response, % of DMSO",[15],98.3% (inactive)
same,"GFP response, % of DMSO",[15]; [21],101%
same,"GFP response, % of DMSO",[15]; [22],96.1%
same,double positive events,[16],72%
same,vesicle binding response,[16],363% (inactive)
C=CCNc1nc(N)c(C(=C(C#N)C#N)c2ccccc2)s1,inhibition,[1],0.8% (inactive)
same,binding response (% of control),[2],98.2% (inactive)
same,response (percent of control binding),[3],87.1% (inactive)
same,response (% of control binding),[4],99% (inactive)
same,binding response (% of control),[5],95.9% (inactive)
same,response (percent of control binding),[6],113% (inactive)
O=c1cnn([C@@H]2O[C@H](CO)[C@@H](O)[C@H]2O)c(=O)[nH]1,percent of DMSO control GFP,[7],84.9% (active)
same,GFP response vs DMSO,[8],88.8% (inactive)
same,percent response of DMSO control,[9],80.8% (inactive)
same,GFP response vs DMSO,[10],129% (inactive)
same,"GFP response, % of DMSO",[11],98% (inactive)
same,GFP response vs DMSO,[12],80.6% (inactive)
same,GFP response vs DMSO,[12]; [21],81%
same,GFP response vs DMSO,[12]; [22],81.6%
same,GFP response relative to DMSO,[13],109% (inactive)
same,GFP response relative to DMSO,[13]; [23],104%
same,GFP response relative to DMSO,[13]; [24],109%
same,GFP response vs DMSO,[14],93.3% (inactive)
same,"GFP response, % of DMSO",[15],77.7% (inactive)
same,"GFP response, % of DMSO",[15]; [21],77.9%
same,"GFP response, % of DMSO",[15]; [22],74.6%
same,double positive events,[16],62.2%
same,vesicle binding response,[16],127% (inactive)
Cc1cc(C)cc(N(CC(=O)Nc2c(C)n(C)n(-c3ccccc3)c2=O)S(C)(=O)=O)c1,RGS16–Galpha-o binding response,[17],-28.4%
same,RGS19–Galpha-o binding response,[18],156%
same,RGS7–Galpha-o binding response,[19],-21.3%
same,RGS8–Galpha-o binding response,[20],1.54%
same,inhibition,[1],-0.5% (inactive)
same,binding response (% of control),[2],104% (inactive)
same,response (percent of control binding),[3],104% (inactive)
same,response (% of control binding),[4],108% (inactive)
same,binding response (% of control),[5],103% (inactive)
same,response (percent of control binding),[6],108% (inactive)
O=C(NC1CCCCC1)N1CCc2[nH]c3ccccc3c2C1,percent of DMSO control GFP,[7],89.3% (inactive)
same,GFP response vs DMSO,[8],147% (active)
same,percent response of DMSO control,[9],119% (inactive)
same,GFP response vs DMSO,[10],83.6% (inactive)
same,"GFP response, % of DMSO",[11],93.1% (inactive)
same,GFP response vs DMSO,[12],98.8% (inactive)
same,GFP response vs DMSO,[12]; [21],98.1%
same,GFP response vs DMSO,[12]; [22],98.5%
same,GFP response relative to DMSO,[13],97.9% (inactive)
same,GFP response relative to DMSO,[13]; [23],97.6%
same,GFP response relative to DMSO,[13]; [24],98.3%
same,GFP response vs DMSO,[14],100% (inactive)
same,"GFP response, % of DMSO",[15],107% (inactive)
same,"GFP response, % of DMSO",[15]; [21],105%
same,"GFP response, % of DMSO",[15]; [22],107%
same,double positive events,[16],61.4%
same,vesicle binding response,[16],212% (inactive)
Cc1ncoc1C(=O)NCCC(c1ccccc1)c1ccccc1,inhibition,[1],0.1% (inactive)
same,binding response (% of control),[2],101% (inactive)
same,response (percent of control binding),[3],110% (inactive)
same,response (% of control binding),[4],101% (inactive)
same,binding response (% of control),[5],103% (inactive)
same,response (percent of control binding),[6],111% (inactive)
